Sm TGR inh = blocks Schistosoma mansoni thioredoxin glutathione reductase. Q962Y6. purified TGR, DTNB reduction, TNB absorbance 405 nm. Potency, µM (doses to about 114 µM), most hits filed as inhibitors. hit rate 3% among 360,000. AID 485364; active = well fitted inhibition curve with a large enough effect; inconclusive = small, poorly fitted or top-dose-only effect; inactive = no such curve, though single readings can be large or run the other way; also: nearly all actives have a fitted effect of over 60% in size
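Kinetic colorimetric format: TGR-catalysed, NADPH-driven DTNB reduction monitored via TNB absorbance. Enzyme dispensed at 20 nM; compound exposure 15 min at room temperature before reaction start.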
Cycloheximide cs = counter-screen for Shiga toxin inhibitors: cycloheximide protein synthesis inhibition; max response, %; cell reporter, cycloheximide protein synthesis inhibition counterscreen; AID 2314; hit rate 12% among 300,000; in the data active = max response mostly above about 13%, no sharp cut-off; inactive = mostly below about 14%; also: read at 38.3 µM for the half of the compounds with a filed dose
Shiga toxin inh = blocks Shiga toxin action in Vero cells; Vero cells, Shiga toxin protein synthesis inhibition reporter; inhibition, % at 38.7 µM; hit rate 9.2% among 290,000; AID 2315; in the data active = inhibition mostly above about 28%, no sharp cut-off; inactive = mostly below about 43%
FMDV inh = blocks foot and mouth disease virus | FMDV antiviral cell-based qHTS | Potency, µM (titrated, usually from 57.9 µM), hits mostly inhibitors | hit rate 1.2% among 410,000; calls by dose curve; tested in HEK293T cells; also: read-out not given here; nearly all actives have a fitted effect of over 45% in size
Of the large screens only hits and unclear results are named; the others gave an inactive call; ! = a repeat was not active. The list is not random: actives were taken first. Their share in the collection is about 12%.

O=C(COC(=O)c1ccco1)Nc1cccc(Br)c1	none
O=C(O)CCCn1cc(NC(=O)COc2ccccc2F)cn1	FMDV inh 10µM!
CCOC(=O)Oc1ccc(/C=C2\N=C(C)OC2=O)cc1	Sm TGR inh 13µM
COC(=O)c1ccc(CO/N=C/c2ccc(OC)cc2)o1	Cycloheximide cs 53, Shiga toxin inh 58
COc1ccccc1N(CC(=O)NCc1ccco1)S(=O)(=O)c1ccc(C)cc1	Sm TGR inh 40µM
CC(=O)Nc1nc(-c2ccccc2)ns1	Cycloheximide cs 23.3, Shiga toxin inh 38.1
CCOc1ccc(NC(=O)CCn2cccn2)cc1	none (no result: Cycloheximide cs, Shiga toxin inh)
COCCNC(=O)C1CCN(S(=O)(=O)c2ccc3c(c2)CCCN3C(C)=O)CC1	Sm TGR inh inconclusive (no result: Cycloheximide cs, Shiga toxin inh)
CCc1ccccc1NC(=O)C(C)n1c(=O)cc(C)c2c(C)nn(-c3ccccc3)c21 (stereo not drawn)	none (no result: Cycloheximide cs, Shiga toxin inh)
CN(C)CC1CCC/C(=C/c2ccc(Cl)cc2)C1=O (stereo not drawn)	FMDV inh 40µM (no result: Sm TGR inh, Cycloheximide cs, Shiga toxin inh)
Cc1cccc(C)c1NC(=O)CC1SC2=NCCN2C1=O (stereo not drawn)	Sm TGR inh 25µM
COc1ccc(CSc2nnc(C)s2)cc1F	Cycloheximide cs 16, Shiga toxin inh 73
CCOc1cc(/C=N/N2C(=O)NC3(CCCCC3)C2=O)cc(Br)c1O	none
O=C(Nc1cccc2ccccc12)c1ccc(Cn2cc(Cl)cn2)cc1	none
COc1ccc(N2CCN(C(=O)c3nn(C)c4c3CS(=O)(=O)c3ccccc3-4)CC2)cc1	none
Fc1c(F)c(F)c(/C=N/NC(=S)Nc2cccnc2)c(F)c1F	FMDV inh inconclusive
COc1ccc(-c2cc(C(=O)Nc3c(C(=O)c4ccc(C)cc4)oc4ccccc34)no2)cc1	none (no result: Cycloheximide cs, Shiga toxin inh)
CCNc1oc(-c2cccc3ccccc23)nc1C#N	Shiga toxin inh 58.3
CC12CN3CC(c4ccccc4)(CN(C1)C3c1ccc(O)cc1)C2=O (stereo not drawn)	none (no result: Cycloheximide cs, Shiga toxin inh)
Cc1ccc(-c2nnc(/C=C/c3ccccc3)o2)cc1	Cycloheximide cs 50, Shiga toxin inh 147
CC1=C(C)CC(C(=O)NNC(=O)c2csc(C)c2C)C(C(=O)O)C1 (stereo not drawn)	Cycloheximide cs 20.9, Shiga toxin inh 79.3
Cc1nc2ccccn2c1-c1nnco1	none
Cc1c(C(=O)N2CCC[C@H]2C(N)=O)oc2c(F)cccc12	Cycloheximide cs 29
Cc1cccc(N(C)S(=O)(=O)c2nnc(NC(=O)C3CCCCC3)s2)c1	none (no result: Cycloheximide cs, Shiga toxin inh)
Cc1ccc(C)c(NC(=O)Cn2ncc3c([nH]c4ccccc43)c2=O)c1	none (no result: Cycloheximide cs, Shiga toxin inh)
O=C(NC(=S)Nc1cccnc1)c1cccs1	Sm TGR inh 10µM, Cycloheximide cs 20, Shiga toxin inh 42
Cc1ccc(NC(=O)Cn2cccc2)c(Br)c1	Sm TGR inh inconclusive, Shiga toxin inh 45
CCOc1ccccc1C(=O)N(Cc1ccc(N(C)C)cc1)Cc1ccco1	none (no result: Cycloheximide cs, Shiga toxin inh)
CCOCN(C(=O)CSc1nc2ccccc2[nH]1)c1c(C)cccc1CC	none (no result: Cycloheximide cs, Shiga toxin inh)
Cc1cccc(C(c2sc3nc(-c4ccco4)nn3c2O)N2CCOCC2)c1 (stereo not drawn)	none (no result: Cycloheximide cs, Shiga toxin inh)
CNC(=O)[C@@H]1C[C@@H](NCc2cccc(Oc3ccccc3)c2)CN1C(C)C	none (no result: Sm TGR inh, Cycloheximide cs, Shiga toxin inh)
Cc1ccc(C)c(N2CCN(c3cnn(-c4nc5ccccc5s4)c(=O)c3Cl)CC2)c1	Cycloheximide cs 64, Shiga toxin inh 138
CCn1c(C)cc(/C=C2/SC(=S)N(CC(=O)O)C2=O)c1C	none
O=c1c(-c2ccc(Cl)cc2)nc2cnc(N3CCOCC3)nc2n1C1CC1	none (no result: Sm TGR inh, Cycloheximide cs, Shiga toxin inh)
Cn1c(SCC(=O)N2CCN(c3ccccc3)CC2)nnc1-c1c[nH]c2ccccc12	FMDV inh 18µM
Cc1ncc(CO)c(/C=N/N=C/c2ccccc2O)c1O	Cycloheximide cs 16.0
CCn1c2ccccc2c2cc(NC(=O)CSc3nnc(C4CC4)n3Cc3ccco3)ccc21	Sm TGR inh 7.94µM
C=CCN1C(=O)C(CC(=O)O)SC1=Nc1ccc(C(=O)O)cc1 (stereo not drawn)	none
COc1ccc(-c2cc(-c3cc(F)ccc3O)[nH]n2)cc1OC	Cycloheximide cs 38, Shiga toxin inh 78
COc1cc(-c2cnc3ccccc3c2)cc2c1OCCN(S(=O)(=O)C[C@]13CC[C@H](CC1=O)C3(C)C)C2	none (no result: Sm TGR inh, Cycloheximide cs, Shiga toxin inh)
CC(=O)[C@@]1(O)CC[C@H]2[C@@H]3CCC4=CC(=O)CC[C@]4(C)[C@H]3[C@@H](O)C[C@@]21C	none
